Many of the other results were omitted from the sample, so hits are more common in it than they were.
GIRK2 act – activators of NPY4-receptor-primed GIRK2 channels, summary, cell-based, HEK293, thallium flux | G protein-activated inward rectifier potassium channel 2 (Homo sapiens), P48051 | HEK293 GIRK2/NPY4 cells, thallium flux fluorescence | activation (% efficacy), % for hits at 37.5 µM | 34,000 tested, under 10 active | AID 1259324, 2017;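 active means primary screen hit, no activity in plain HEK293 cells, and in GIRK2-only cells above 5% efficacy rising with concentration; inactive means the rest, including fluorescent compounds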;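 further: efficacy is normalized control-subtracted fluorescence 15 s after thallium addition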
Target sequence (P48051 whole entry, looked up): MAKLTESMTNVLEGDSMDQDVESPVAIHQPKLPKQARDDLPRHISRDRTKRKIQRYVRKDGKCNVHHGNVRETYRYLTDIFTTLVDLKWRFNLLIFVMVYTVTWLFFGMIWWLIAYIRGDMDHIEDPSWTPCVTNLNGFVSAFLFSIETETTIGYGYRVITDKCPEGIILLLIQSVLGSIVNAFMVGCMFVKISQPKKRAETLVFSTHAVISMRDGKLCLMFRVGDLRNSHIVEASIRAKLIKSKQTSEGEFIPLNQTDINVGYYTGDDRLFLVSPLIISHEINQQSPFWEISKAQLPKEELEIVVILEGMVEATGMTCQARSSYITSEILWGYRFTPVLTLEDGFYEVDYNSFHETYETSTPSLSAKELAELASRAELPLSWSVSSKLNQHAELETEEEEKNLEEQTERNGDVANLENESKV
GluA2 TARP mod – modulators of GluA2-stargazin AMPA receptor complexes, primary screen, cell-based, membrane potential dye. HEK293 GluA2+stargazin, membrane potential dye (FDSS), glutamate EC50; hits were called plate by plate, in both directions. calls only at 30 µM. 40,000 compounds, 3.5% hits. AID 1259245, 2017;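 active means any of four per-well response measures lying three or more SD from its plate-wide compound average, in either direction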
* hit, by the source's call; i = inactive; nt = no result given; + = active, no number.

SMILES | GIRK2 act | GluA2 TARP mod
CC(C)Cc1cnc2c(c1SCC(=O)N(C(C)C)C(C)C)c(=O)n(C)c(=O)n2C | nt | +
COc1ccccc1-c1ccc(=O)n(Cc2cccc3ccccc23)n1 | i | i
CCOc1ccc2ccccc2c1C(=O)NCc1nc(C)no1 | i | nt
Cc1c(Cl)cccc1S(=O)(=O)N1CCC(Cn2c(C)nc3ccccc32)CC1 | i | +
O=C(COc1ncccn1)N1CCN(c2ccc(Nc3ccccn3)nn2)CC1 | i | +
O=C(Nc1nccs1)C1CCN(C(=O)COc2ccc(Cl)cc2Cl)CC1 | i | nt
COc1ccc(-c2c(NC(=O)c3ccco3)sc3ccccc3c2=O)cc1OC | i | +
Cc1cc(=O)[nH]c(-n2nc(C)c(CCC(=O)NCc3cccs3)c2C)n1 | i | i
Cn1c(=O)[nH]c(=O)c2c1nc(N1CCC(C(N)=O)CC1)n2CCCc1ccccc1 | nt | i
CCCCN1CC(c2nc3ccccc3n2CCOc2ccccc2OC)CC1=O (configuration not stated) | nt | +
CN(C)C(CNC(=O)C(=O)Nc1ccc2c(c1)OCO2)c1ccccc1 (configuration not stated) | i | i
CC(=O)N1CCCC1c1nc2ccccc2n1CCCOc1c(C)cccc1C (configuration not stated) | i | +
COC(=O)c1ccc(NC(=O)C2CN(c3nc4c(F)cccc4s3)C2)cc1 | i | i
CCc1nc2sc3c(c2c2nncn12)CCC3 | i | +
CC(C)Cn1c(C(CNc2ccc(F)cc2)CC(=O)O)nc2ccccc21 (configuration not stated) | i | i
COc1ccc(Nc2cc(C)nc(N3CCN(C(=O)C4CCCC4)CC3)n2)cc1 | i | +
CN1CCN(n2c3c(c(SCC(=O)Nc4cccc5ccccc45)nc2=O)CCC3)CC1 | i | i
COc1cccc(N2C(=O)C(Cc3ccc(Cl)c(Cl)c3)S/C2=C(/C#N)C(N)=O)c1 (configuration not stated) | i | i
CCCN1CCCc2cc(CCNC(=O)OC)ccc21 | i | i
Cn1c(=O)c2c(nc3n(CCN4CCOCC4)c(-c4ccccc4)cn23)n(C)c1=O | nt | +
NC(=O)c1ccc(NC(=O)CCc2csc(NS(=O)(=O)c3ccccc3)n2)cc1 | i | +
CCc1ccc(Oc2cc(N3CCC(C(=O)NCc4ccc(SC)cc4)CC3)ncn2)cc1 | i | i
COc1ccc(-n2nnnc2SC(C)C(=O)Nc2cccc(Cl)c2)cc1 (configuration not stated) | nt | i
O=C(Cn1cnc(-c2cccs2)cc1=O)NCCOc1cc(N2CCCCC2)ncn1 | i | i
COc1ccc(N2C(=O)CN(CCc3ccccc3OC)C3CS(=O)(=O)CC32)cc1 (configuration not stated) | i | i
SMILES | GIRK2 act | GluA2 TARP mod
COC(=O)c1ccc2occ(-c3oc4ccc(C(=O)OC)cc4c3O)c2c1 | i | +
CCCCn1c(SCc2nc(-c3cc(OC)cc(OC)c3)no2)nc2ccsc2c1=O | i | i
COc1ccc(N2CCN(CCn3c(C)c(C)n4c5c(=O)[nH]c(=O)n(C)c5nc34)CC2)cc1 | nt | i
Cc1ccc(C(=O)Nc2nnc(-c3cc(C)n(C)n3)o2)cc1C | i | i
CC(C)(C)n1nc2c(c1-n1cccc1)CN(C(=O)c1cccs1)C2 | i | i
COCCN=Cc1c(NCCOC)nc2ccccn2c1=O | i | +
O=C(NCC1(c2cccs2)CCCC1)C(=O)Nc1cc(F)ccc1F | i | nt
CCc1nc2sc(C(c3ccccc3F)N3CC(C)OC(C)C3)c(O)n2n1 (configuration not stated) | i | i
Cn1c(=O)c2cc(C(=O)NCC(O)CO)sc2n(C)c1=O (configuration not stated) | i | i
CC(C)N(CC#CCNS(=O)(=O)c1cc(F)ccc1F)C(C)C | nt | i
Cc1oc(-c2ccccc2)nc1COC(=O)c1nnn(-c2ccc(Cl)cc2)c1C | nt | i
CCOc1ccc2ccccc2c1C(=O)NCC(c1ccc(OC)cc1)N1CCOCC1 (configuration not stated) | nt | +
CC(C)(C)c1cc(NC(=O)CCSc2ccccc2)n(CCO)n1 | i | +
COc1ccc(-n2nnc(C(=O)OCc3cccc(OC)c3)c2C)cc1 | nt | i
O=C(c1ccccc1F)N1CCN(c2ccc(-c3ccccn3)nn2)CC1 | i | i
Cn1c(=O)c2cc(C(=O)NCCCn3ccnc3)sc2n(C)c1=O | i | +
COc1ccc(CN2C(=O)C3(OCCCO3)c3ccccc32)cc1OC | nt | i
COCC(=O)N1CCCc2ccc(NC(=O)c3cn(C)nc3OC)cc21 | i | i
Cc1cccc(NC(=O)CSc2nc3nc(C)cc(C)c3c(=O)[nH]2)c1 | nt | i
Cc1cc(C)c2nc(NC(=O)c3cc(C)no3)sc2c1 | i | i
CCN(c1ccccc1)S(=O)(=O)c1ccc(C(=O)Nc2cc(C)nn2C(C)C)cc1 | i | i
Cc1ccc(C2=CC(c3ccc(Cl)cc3)n3nc(N4C(=O)CCC4=O)nc3N2)cc1 (configuration not stated) | nt | +
Cc1ccc(-n2nnc(C(=O)N(C)C3CCS(=O)(=O)C3)c2C)cc1 (configuration not stated) | i | i
O=C(CC1CCCCN1S(=O)(=O)c1ccccc1)NC1CCCCCC1 (configuration not stated) | nt | +
CN(C)CCNc1cc(C(C)(C)C)nc2c(-c3ccccc3)cnn12 | i | +
SMILES | GIRK2 act | GluA2 TARP mod
CC(=O)N1CCc2c(sc(NC(=O)c3ccccc3C)c2-c2nc3ccccc3s2)C1 | nt | i
O=C(NCCCc1ccccc1)Nc1ccc(N2CCCS2(=O)=O)cc1 | i | i
CC(C)c1ccc(-n2nnc(C(=O)NC3CCCCC3)c2N)cc1 | i | i
Cc1cc(NC(=O)C(=O)NCC2CCN(C(C)C)CC2)c2ccccc2n1 | i | +
O=C(Nc1ccc(-c2cn3ccsc3n2)cc1)NC1CCCCC1 | i | +
COc1ccccc1OCC(O)CN1CC(C)CC(C)C1 (configuration not stated) | i | i
CCS(=O)(=O)c1ccc(CC(=O)N2CCN(c3nc4c(C)ccc(Cl)c4s3)CC2)cc1 | nt | +
COc1cc(/C=C/C(=O)Nc2nnc(-c3ccn(C)n3)o2)cc(OC)c1OC | i | +
O=C(Cc1csc(SCC(=O)c2ccccc2)n1)Nc1ccccc1 | i | nt
CSc1cccc(NC(=O)NCCNc2nc(C)cc(N(C)C)n2)c1 | i | i
CN1CCN(c2nc(Nc3cccc(O)c3)nc3ccccc23)CC1 | nt | +
CCCNC(=O)c1ccc2c(=O)n(-c3cccc(F)c3)c(SCC#N)nc2c1 | i | i
COc1ccc(Nc2cc(C)nc(-n3cc([N+](=O)[O-])cn3)n2)cc1OC | i | i
O=C(Nc1ccc(SCC(=O)N2CCc3ccccc32)nn1)c1ccco1 | i | i
COC(=O)c1ccc(NC(=O)C(=O)NCCN2CCC(c3cccs3)CC2)cc1 | i | i
O=C(c1ccc2c(c1)OCO2)N1CCN(c2ccc(-c3ccncc3)nn2)CC1 | i | i
COc1cccc(C(CNC(=O)Cc2cccc3ccccc23)N2CCOCC2)c1 (configuration not stated) | nt | i
CSc1ccccc1CN1CCC(CNS(=O)(=O)c2cccc(C(C)=O)c2)CC1 | i | i

Compound activity deposited in PubChem by several laboratories.
